# Shown are actives, neighbours in structure and some others; about 3.8% of the full set was active somewhere.
# FGF22 binding – FGF22 (human) thermal shift binding | Q9HCT0 | recombinant FGF22 thermal shift, SYPRO orange fluorescence; percent of sucrose octasulfate shift, DMSO zero | activity (Tm shift, normalised), % at 9.99 µM | 340,000 tested, 1.5% active;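 active means mean Tm shift, scaled 0 neutral to 100 positive control, at about 1.3% or above, every replicate too, limit read from the data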
# Ecoli rRNA inh – inhibitors of bacterial rRNA selective over humanized ribosomes; GFP signal change (wild-type ribosome), % (no concentration beside the values); 350,000 tested, 1.6% active; E. coli WT GFP vs humanized-ribosome RFP mutants, fluorescence, 24 h; active compounds read low; DMSO median 0, no signal -100; AID 720706;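 active means significant combined selectivity score with lowered wild-type GFP, culture density cut under 30%, mutant RFP and density less affected; inactive means any of these conditions unmet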
# KLK7 zymogen act – activators of human kallikrein-7 zymogen | P49862 | purified proKLK7, EDANS-DABCYL substrate fluorescence; 100% is mature enzyme control, 0% vehicle | activation, % at 7 µM | 370,000 tested, 0.9% active | AID 652039;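 active means activation above the mean of all tested compounds plus 3 SD, computed per campaign excluding outliers beyond control limits, cut at about 13% in these data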
# ADAM10 inh – ADAM10 inhibition, QFRET primary screen; recombinant ADAM10, EDANS/DABCYL FRET peptide cleavage, 3 h; AID 720582; 370,000 tested, 0.62% active; inhibition, % at 7 µM; O14672;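 active means inhibition above a per-campaign cutoff equal to the mean of compounds falling between control-based bounds plus 3 SD, cut at about 20% in these data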
# ADAM17 inh – inhibits human ADAM17; P78536; recombinant ADAM17, EDANS/DABCYL FRET peptide cleavage; inhibition, % at 6.95 µM; 370,000 tested, 0.83% active; AID 720648;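 active means inhibition above the mean of compounds lying between control limits plus 3 SD, set per campaign, cut at about 8.5% in these data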
# Target sequence (P78536 215-824 limits assumed): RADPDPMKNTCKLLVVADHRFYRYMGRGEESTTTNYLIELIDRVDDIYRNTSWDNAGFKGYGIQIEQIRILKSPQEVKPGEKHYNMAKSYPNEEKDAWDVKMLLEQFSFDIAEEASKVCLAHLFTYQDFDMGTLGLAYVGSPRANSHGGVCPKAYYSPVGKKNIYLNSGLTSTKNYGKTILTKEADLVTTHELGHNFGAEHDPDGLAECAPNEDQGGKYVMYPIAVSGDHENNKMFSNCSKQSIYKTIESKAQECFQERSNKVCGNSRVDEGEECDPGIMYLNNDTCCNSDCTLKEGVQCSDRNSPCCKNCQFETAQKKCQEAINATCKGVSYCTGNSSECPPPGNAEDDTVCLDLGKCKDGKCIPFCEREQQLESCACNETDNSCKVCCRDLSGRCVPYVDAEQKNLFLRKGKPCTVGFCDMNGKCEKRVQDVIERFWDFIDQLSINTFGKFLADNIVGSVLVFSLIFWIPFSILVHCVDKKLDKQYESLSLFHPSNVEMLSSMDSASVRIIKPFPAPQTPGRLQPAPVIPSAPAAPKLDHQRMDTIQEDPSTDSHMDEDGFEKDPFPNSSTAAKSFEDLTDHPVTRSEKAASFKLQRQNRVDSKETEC
# ADAM10 counter – ADAM10 inhibition, counter-screen for ADAM17 exosite hits | shares compounds with ADAM17 inh | 2,900 tested, 47% active | AID 743256 | inhibition, % at 6.95 µM | recombinant ADAM10, EDANS/DABCYL FRET peptide cleavage, 3 h;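 active means mean inhibition over the triplicate runs exceeds the activity threshold set in the earlier primary screen, cut at about 20% in these data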
# ADAM17 confirm – confirmation of inhibitors of human ADAM17; shares compounds with ADAM17 inh; recombinant ADAM17, EDANS/DABCYL QFRET peptide cleavage; inhibition, % at 6.95 µM; 2,900 tested, 65% active;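 active means mean inhibition across replicates above the hit cutoff set in the primary screen, cut at about 8.5% in these data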
# Hits are given with their value; n = inactive; x = no result given.
SMILES,FGF22 binding,Ecoli rRNA inh,KLK7 zymogen act,ADAM10 inh,ADAM17 inh,ADAM10 counter,ADAM17 confirm
Cc1cc(-c2ccccc2)n(-c2cc(N/N=C/c3ccccc3O)ncn2)n1,n,n,n,n,8.7,n,n
O=S(=O)(c1ccccc1)N1CCN=C1SCc1cccc(Cl)c1,n,-22.6,n,n,9.3,n,9.7
COc1ccc(/C(O)=C2/C(=O)C(=O)N(CC3CCCO3)C2c2cccc(O)c2)cc1 (centres undefined),x,x,n,n,8.8,n,n
O=C(NN=C1CCCC1)c1cc(-c2ccc(F)cc2)nc2ccccc12,n,n,n,n,n,x,x
CN(c1ccc(C(=O)Nc2ccc3c(c2)OCCO3)cc1)S(C)(=O)=O,x,n,n,n,9.4,n,n
CN(CC(=O)Nc1ccccc1Cl)C(=O)COC(=O)CN1C(=O)NC2(CCCC2)C1=O,n,n,n,n,n,x,x
CCOc1ccc(N(CC(=O)NCCSc2ccccn2)S(C)(=O)=O)cc1,x,x,n,n,10,n,n
CCOC(=O)CC1(C)Oc2ccccc2N1S(=O)(=O)c1ccc(C)cc1 (centres undefined),n,n,n,n,9.9,n,n
Cc1noc(C)c1NC(=O)Nc1ccc2c(c1)C(=O)N([C@H](C)CO)C[C@H](C)[C@H](CN(C)C(=O)NC1CCCCC1)OCCCC[C@@H](C)O2,n,n,n,n,9.8,26.5,n
C[C@@H]1CN([C@H](C)CO)C(=O)c2cc(-c3ccc(F)cc3)cnc2O[C@@H]1CN(C)C(=O)Nc1ccc(F)cc1,x,n,x,x,x,x,x
C[C@@H]1CN([C@H](C)CO)C(=O)CCCn2nncc2CO[C@H]1CN(C)C(=O)Nc1ccc(C(F)(F)F)cc1,n,n,x,x,x,x,x
Cc1nc(-c2ccc(F)cc2)c(CC(=O)N(C)CC(=O)Nc2ccccc2Cl)s1,n,n,n,n,n,x,x
Clc1ccc(OCc2nc(-c3ccccn3)n[nH]2)cc1,x,x,n,n,9.4,n,n
O=C(SCC(O)C(O)CS)c1cccs1 (centres undefined),n,n,n,n,43,31,64
C[C@H]1CN([C@@H](C)CO)C(=O)c2cc(NC(=O)C3CCCCC3)ccc2O[C@H]1CN(C)Cc1ccc(-c2ccccc2)cc1,n,n,n,n,11,32,18
CCOC(=O)[C@@H]1[C@H]2COc3ccc(Br)cc3[C@H]2N2C(=O)N(c3ccc(Br)cc3)C(=O)[C@]12C,n,n,n,n,9.2,31.1,21.1
COc1ccc(Nc2sc(C(=O)c3ccc(Cl)cc3)c(N)c2C(=O)Nc2ccccc2OC)cc1,x,x,n,n,n,x,x
C[C@H](CO)N1C[C@H](C)[C@@H](CN(C)S(=O)(=O)c2cn(C)cn2)Oc2ccc(NC(=O)Nc3ccc(F)cc3)cc2CC1=O,x,n,x,x,x,x,x
C[C@H](CO)N1C[C@H](C)[C@H](CN(C)CC2CCCCC2)OCCCC[C@H](C)Oc2ccc(NS(=O)(=O)c3cn(C)cn3)cc2C1=O,n,n,x,x,x,x,x
COc1ccc(S(=O)(=O)Nc2ccc3c(c2)CC(=O)N([C@@H](C)CO)C[C@@H](C)[C@@H](CN(C)Cc2ccccc2)O3)cc1,n,n,n,n,11,n,n
Cc1ccc2c(c1)[C@H]1[C@H](CO2)[C@H](c2ccccc2)[C@]2(C)C(=O)N(Cc3ccc(Cl)cc3)CC(=O)N12,n,n,n,n,11.6,n,11.5
CC(C)OC(=O)N(C)C[C@H]1OCc2ccccc2-c2c(n(C)c3ccccc23)C(=O)N([C@H](C)CO)C[C@@H]1C,n,n,x,x,x,x,x
Cc1nn(C)cc1NC(=O)C[C@@H]1CC[C@H]2[C@H](COc3ccc(NC(=O)NC(C)C)cc3C(=O)N2C)O1,n,n,x,x,x,x,x
O=C(C[C@@H]1CC[C@H](NC(=O)c2ccncc2)[C@H](CO)O1)Nc1ccc(-c2ccccc2)cc1,x,n,x,x,x,x,x
Cc1cc(C)n(-c2ccc(F)cc2)c(=O)c1C(=O)O,x,x,n,n,n,x,x
SMILES,FGF22 binding,Ecoli rRNA inh,KLK7 zymogen act,ADAM10 inh,ADAM17 inh,ADAM10 counter,ADAM17 confirm
CCCc1ccc(C(C)NC(=S)NCc2ccc(F)cc2)cc1 (centres undefined),n,x,n,n,9.1,34.4,17.0
C[C@@H](NC(=O)c1nc[nH]c1C(=O)N[C@@H](Cc1ccccc1)C(=O)OCc1ccccc1)c1ccccc1,n,n,n,n,12,30,17
COc1ccc(C(O)c2nc(-c3cccc(C(F)(F)F)c3)cs2)cc1 (centres undefined),n,n,n,n,13,27,13
COc1cccc(-c2ccc3c(c2)[C@H]2[C@H](CCN2C(=O)NC2CCCCC2)[C@@H](CO)N3C)c1,x,n,x,x,x,x,x
CN(c1ccccc1)c1ccc(/C=C(/CCC(=O)O)c2nc3ccccc3s2)cc1[N+](=O)[O-],n,n,n,n,n,x,x
Cc1noc(C)c1NC(=O)N(C)C[C@@H]1Oc2ccc(NC(=O)CCCCCC(=O)Nc3ccccc3N)cc2CC(=O)N([C@H](C)CO)C[C@@H]1C,n,n,x,x,x,x,x
Cc1ccc(S(=O)(=O)N2CCOCC2)cc1NC(=O)CSc1nnc2n1CCCCC2,n,n,n,n,n,x,x
CC(C)(c1ccccc1)c1ccc(OCC2CO2)cc1 (centres undefined),n,n,n,n,n,x,x
CNC(=O)C[C@H]1CC[C@@H]2[C@H](COc3ccc(NC(=O)Nc4ccc(Cl)cc4)cc3C(=O)N2C)O1,n,n,x,x,x,x,x
Cc1ccc(CCNC(=O)CCCn2nc(C)c3c(C)n(-c4ccc(C)cc4)nc3c2=O)cc1,n,n,n,n,10.7,n,n
Cc1ccc(C(=O)N/N=C/C=C/c2ccccc2)cc1,n,n,n,n,n,x,x
CN(c1ccccc1)S(=O)(=O)c1cccc(C(=O)Nc2cccc(C(=O)NC3CC3)c2)c1,n,n,n,n,9.2,n,n
CCOC(=O)[C@H]1[C@H]2COc3ccc(C)cc3[C@@H]2N2C(=O)c3cc(Br)ccc3NC(=O)[C@@]12C,n,n,n,n,9.5,49.3,16.7
Cc1c(Cl)cccc1NC(=O)CN1CCC(C(O)(c2ccccc2)c2ccccc2)CC1,x,x,n,n,8.8,30.1,16.5
COc1ccc(CCN(C(=O)C(F)(F)F)C(C(=O)NC2CCCCC2)c2ccc(C)s2)cc1 (centres undefined),n,n,n,n,9.1,n,n
CC(=O)C1=C(O)C(=O)N(c2nccs2)C1c1ccccc1F (centres undefined),n,n,n,n,n,x,x
COc1ccc(Cl)cc1NC(=O)CN(C)C(=O)CSc1ccc2c(c1)OCCO2,n,x,n,n,8.9,25.0,15.1
COc1ccc(Cc2nnc(SCC(=O)Nc3ccc(C)cc3)n(N)c2=O)cc1,n,n,n,n,9.8,n,n
C=C(C)c1cccc(C(C)(C)NC(=O)N2CCCC2)c1,x,x,n,n,9.1,n,n
